Bioassay records: PubChem BioAssay, several laboratories
NTR1 ag – activates human neurotensin receptor 1; activation, % at 20 µM; NTR1-U2OS beta-arrestin-GFP spot imaging, agonist mode; P30989; 0.17% of 330,000 active;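 active means activation at or above 40% of the spot to cytoplasm intensity ratio, with at least 20 cells analyzed; inconclusive means wells under 20 cells, flagged as cytotoxic or low count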;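 further: 0% = DMSO without peptide and 100% = 100 nM NTR1 peptide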
Target sequence (P30989 whole entry, looked up): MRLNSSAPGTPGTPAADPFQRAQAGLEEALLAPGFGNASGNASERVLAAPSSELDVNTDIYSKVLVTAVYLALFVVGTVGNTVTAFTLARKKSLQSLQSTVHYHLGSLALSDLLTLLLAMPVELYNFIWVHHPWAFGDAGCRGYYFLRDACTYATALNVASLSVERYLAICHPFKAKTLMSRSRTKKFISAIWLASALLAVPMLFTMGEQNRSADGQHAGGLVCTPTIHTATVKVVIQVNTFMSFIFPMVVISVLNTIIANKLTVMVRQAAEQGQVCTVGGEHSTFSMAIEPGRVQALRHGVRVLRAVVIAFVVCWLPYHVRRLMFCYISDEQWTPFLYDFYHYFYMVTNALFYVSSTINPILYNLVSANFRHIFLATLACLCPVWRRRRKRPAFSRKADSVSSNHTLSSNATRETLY
Cardio protect – modulators protecting cardiomyocytes from myocardial damage; H9c2 cardiomyocytes, H2O2 injury protection, ATPLite, 2 h; protection from H2O2 cell death, % at 20 µM; 0.63% of 360,000 active; AID 588492;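 active means compounds giving at least 50% protection of heart cells from peroxide-induced death in the single-dose screen, raw or plate-pattern-corrected value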;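 further: 0% = DMSO wells with peroxide and 100% = DMSO wells without peroxide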
SUMO HTRF inh – blocks human SUMOylation mediated by UBC9 | 0.36% of 290,000 active | HTRF SUMOylation assay, SAE1/SAE2 + UBC9, in vitro | inhibition, % at 35 µM; in the data active means inhibition above about 50%, passing the limit was not always enough; inconclusive means no clear call, values can overlap the other calls
ALR H2O2 inh – human ALR oxidase inhibition via reduced H2O2 | 3.8% of 290,000 active | inhibition, % (test concentration not listed) | AID 485317 | purified ALR, DTT oxidation, H2O2 HRP-luminol luminescence;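 active means mean replicate inhibition above about 79%, with every replicate also reaching it, limit read from the data; inconclusive means only one of the two criteria met; inactive means mean below limit and not every replicate reaching it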
Target sequence (P55789 whole entry, looked up): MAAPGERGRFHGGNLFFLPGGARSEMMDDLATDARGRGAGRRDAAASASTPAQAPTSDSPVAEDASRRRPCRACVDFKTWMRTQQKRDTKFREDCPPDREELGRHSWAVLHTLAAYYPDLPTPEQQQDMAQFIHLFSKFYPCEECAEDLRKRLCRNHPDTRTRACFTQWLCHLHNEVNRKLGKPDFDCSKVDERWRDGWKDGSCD
Numbers without * were called inactive; ? = inconclusive; · = not tested or not shown. Compounds with a hit are over-represented: about 3.9% of the library has one in this group of screens.

SMILES | NTR1 ag | Cardio protect | SUMO HTRF inh | ALR H2O2 inh
COc1cccc(OC)c1C(=O)N1CCN(Cc2c[nH]c3ccccc23)CC1 | · | 8 | · | ·
COc1ccc(Nc2nc(Nc3ccc(OC)cc3OC)nc(N3CCN(C)CC3)n2)c(OC)c1 | 4 | 64* | -20 | ·
O=C(O)/C=C/C(=O)Nc1ccc(-n2ccc(C(F)(F)F)n2)cc1 | 0 | 5 | 5 | -6
O=C(Nc1ccc(N2CCOCC2)cc1N1CCOCC1)c1cccs1 | 0 | 8 | -11 | 78*
CNc1c([N+](=O)[O-])cnn1-c1ccc(Cl)cc1 | -1 | 6 | -9 | 3
Cc1nc2nc(-c3ccc(F)cc3)cn2nc1C | 1 | -5 | 31 | -10
Cc1ccccc1N1C(=O)CC(Nc2ccc3c(c2)OCO3)C1=O (configuration not stated) | -1 | -5 | 3 | 95*
CN(C)c1ccc(NC(=O)CN2CCN(S(=O)(=O)c3cc(Cl)ccc3Cl)CC2)cc1 | 0 | -13 | 1 | 99*
CCN(CC(=O)Nc1ccc2c(c1)OCCO2)C(=O)CCOc1ccccc1 | -2 | -5 | · | ·
COc1ccc(OC)c(C2CC(=O)c3c([nH]c(C(=O)OCC4CCCO4)c3C)C2)c1 (configuration not stated) | 0 | 71* | -16 | -5
c1ccc(-c2nc(NCc3cccs3)c3ccccc3n2)cc1 | 9 | -13 | -15 | -1
CN(NC1CC(=O)N(c2ccccc2)C1=O)c1ccccc1 (configuration not stated) | · | 8 | 5 | 97*
COc1cc(/C=N/N2CCN(Cc3ccc(Cl)cc3)CC2)cc(Br)c1O | 7 | 1 | 0 | 91*
CCC(C)NC(=O)c1ccc(CSCc2ccc(Cl)cc2)o1 (configuration not stated) | 0 | -8 | -4 | 84*
COc1ccc(Cl)cc1NC(=O)CN(C)C(=O)Cn1[nH]c(=O)c2ccccc2c1=O | 1 | 84* | · | -2
CCOc1ccc(OCc2ccc(C(=O)NCc3cccnc3)o2)cc1 | 0 | -4 | -2 | -16
O=C(N/N=C\c1cc(Br)cs1)c1ccncc1 | -1 | 10 | 5 | 14
CCN(CC)CCn1c2c(c(SCC(=O)Nc3cccc4ccccc34)nc1=O)CCCC2 | 0 | 5 | · | 96*
O=c1cc(-c2ccc(O)cc2)oc2c1ccc1ccccc12 | 14 | -9 | · | 0
C=C(C)COc1ccc(-c2nc(N)ncc2-c2ccc(OC)cc2)c(O)c1 | · | · | -26 | ·
CN1OC[C@@H]2CN(Cc3ccccc3)[C@H](c3cccc(N4CCOCC4)c3)C[C@@H]21 | · | -2 | · | ·
Cc1ccc(/C=N/Nc2ccc(C(=O)O)cc2)o1 | 0 | 0 | 3 | 98*
CC1CCCC(C)N1S(=O)(=O)c1ccc(NC(=O)CCn2cnc3ccccc3c2=O)cc1 (configuration not stated) | -1 | -2 | 1 | -9
CCN(CC)c1ccc(NC(=O)c2cccc(C)c2OC)c(C)c1 | 0 | -5 | 6 | 99*
CC(Nc1ccc2c(c1)OCCO2)C(=O)N1c2ccccc2CC1C (configuration not stated) | 2 | -5 | -9 | 98*
SMILES | NTR1 ag | Cardio protect | SUMO HTRF inh | ALR H2O2 inh
COc1cc(S(=O)(=O)NCc2ccccn2)c(OC)cc1Cl | 0 | -7 | 6 | -9
NCCCCCc1nnc(SCc2ccc(Cl)cc2Cl)o1 | 4 | 2 | 9 | 99*
Nc1ccc(C(=O)N/N=C\c2ccc(OC(=O)c3ccccc3Cl)cc2)cc1 | -1 | 7 | 0 | -3
Cc1cc(C(=O)CSc2nnc(N)s2)c(C)n1C1CC1 | 2 | -1 | · | 98*
COc1ccc(Cn2nnnc2C(c2cccs2)N2CCN(c3ccccc3)CC2)cc1 (configuration not stated) | 1 | -9 | -3 | 5
COc1ccc(N=Cc2ccccc2O)cc1 | · | 11 | · | ·
Nc1n[nH]c(N)c1N=Nc1ccccc1F | 0 | 0 | -14 | 18
COc1ccccc1CCc1nnc(CCC(=O)NC(C)Cc2cccs2)o1 (configuration not stated) | 0 | 1 | 8 | -18
CCOC(=O)N/N=C/c1ccc(N(CC)CC)cc1O | 1 | 19 | -20 | 99*
CC(=O)Nc1ccc(-c2nc3cc(Cl)ccc3o2)cc1 | 1 | -6 | 12 | 12
Cc1ccccc1N/N=C/c1ccc(C#N)cc1 | -1 | -5 | 3 | -1
COc1cccc(/C=N/NC(=O)C(=O)N/N=C/c2cccc(OC)c2O)c1O | · | 66* | 71* | ·
O=[N+]([O-])c1ccc2c(c1)nnn2-c1ccccc1 | 0 | 6 | 16 | -17
COC(=O)c1ccc(CSc2ncnc3c2nnn3-c2ccc(F)cc2)o1 | 9 | -20 | 13 | 99*
CC(=O)CSc1nc2ccccc2s1 | 0 | 4 | -6 | 98*
CCN(CC)C(=N)/C(C#N)=N/Nc1ccc(C)cc1 | 0 | -2 | 22 | 99*
O=S(=O)(NCc1ccco1)c1cccc2cccnc12 | 3 | -3 | 12 | -29
CN(C)c1ccc(N2CC(C)(C)C2=O)cc1 | 0 | 2 | 2 | 99*
COc1ccc(C(=O)CSc2[nH]c(=O)cc(C(F)(F)F)c2C#N)cc1 | 3 | -3 | 26 | 98*
O=C(c1cc(O)c(O)c([N+](=O)[O-])c1)c1ccccc1F | 3 | 24 | · | 98*
COc1ccc(OC)c(NC(=O)COC(=O)CN(C)S(=O)(=O)c2ccc(C)cc2)c1 | 1 | 4 | -8 | -14
CCC(=O)N1CCc2cc(S(=O)(=O)CCC(=O)NCc3ccc(OC)cc3)ccc21 | 2 | -1 | 18 | 1
COC(=O)c1ccc(CSc2ccc3nnc(-c4cccc(F)c4)n3n2)o1 | 5 | 105* | -10 | ·
COc1ccc(-c2nc(CS(=O)CC(=O)NCc3ccc(C)cc3)c(C)o2)cc1OC (configuration not stated) | -1 | -2 | 6 | 99*
Cc1ccc(NC(=S)NNC(=O)c2c([N+](=O)[O-])c(C)nn2C)cc1 | 0 | 6 | -1 | 12
SMILES | NTR1 ag | Cardio protect | SUMO HTRF inh | ALR H2O2 inh
O=C(Nc1ccc(Br)cc1F)c1cccnc1 | 0 | 6 | -5 | -3
O=C(O)c1ccc(N(c2ccccc2)c2ccccc2)cc1 | 0 | 3 | 39 | 99*
Cc1ccc(CN2CCSc3ccc(C(=O)NCCCN4CCN(C)CC4)cc32)cc1 | 0 | -4 | 28 | 98*
COc1ccc(C(C(=O)NC2CCCC2)N(C(=O)c2snc(C(N)=O)c2N)c2cccc(O)c2)cc1 (configuration not stated) | 3 | 52* | 14 | -19
O=C(Nc1cc(=O)c2ccccc2o1)N1CCCCC1 | 6 | 104* | 4 | 0
CCCCn1c(NC(C)CC)nc2c1c(=O)[nH]c(=O)n2C (configuration not stated) | -1 | 1 | 14 | 92*
COc1cc(C(=O)OCCCN2CCOCC2)ccc1O | 0 | 0 | 9 | 99*
Cc1nc2ccc(NC(=O)NCc3ccco3)cc2s1 | 1 | -6 | 67* | -12
CCCSc1nnc(NC(=O)CSc2nc3[nH]c(=O)cc(O)c3s2)s1 | 1 | 5 | · | 6
